The record followed here is PubChem BioAssay (NCI).

Structures are written as SMILES. This is part of a sample that, as a whole, favours compounds with a hit. Of some 83,000 tested, about 20% had one in any assay.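 Percent growth is the endpoint: 0 to 100 indicates growth inhibition (40 means 60% inhibition), 0 means no net growth, and negative values indicate cell death.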 A number with no mark means an inactive call. The source made the active and inactive calls. The calls were made as follows: active = growth percent below 10; inactive = the rest.

The assay has as its system HL-60(TB) leukemia. The assay is described as follows: NCI-60 one-dose screen, 48 h (100 = growth as untreated, 0 = no growth, -100 = all killed). As to conditions: 10 µM unless noted.
Consider `COc1ccc(/C=C(\C#N)n2nnc3c(F)cccc32)cc1`, for which the growth is -5.39% (active).

With `CCCCCCCC/C=C\CCCCCCCCOc1ccccc1CC(=O)NCC[N+]1(C)CCOCC1`, the growth is 67.2%. With `CC(=O)c1sc(-c2ccccc2)cc1N` the figure was 83.6%. With `O=C(Nc1nccs1)c1noc2ccccc12` the figure was 95%; with `C/C=C1\SC(=S)NC1=O`, 110%. With `CCC(=O)N1C/C(=C/c2ccc(Br)cc2)C(=O)/C(=C/c2ccc(Br)cc2)C1` the figure was -26.2% (active).

`Nc1ncc(-c2ccc3ncnc(N4CCc5cc(F)c(Cl)cc54)c3c2)cc1C(F)(F)F`: the growth was 21.5%. Then `CCCOC(=O)C(O)c1ccccc1` (configuration not stated), with 113%; and `Cc1cnc(N)s1`, with 97.7%; and `COc1ccc(CCN2CCCn3c2nc2ccccc2c3=O)cc1`, with -5.2% (active).

On to `CCOC(=O)c1c(C)nc2c(c1N)CC(=O)N2CCc1ccccc1`, for which the growth is -3.38% (active).

For `COc1ccc(/C=N/NC(N)=S)cc1`, the growth is 88.9%. With `CC(C)c1ccc(C(=O)OCCCl)cc1` the figure was 85.5%; with `CC(C)=CCC[C@](C)(O)C1CC[C@]2(C)[C@@H]1CC[C@@H]1[C@@]3(C)CC/C(=N\OCCC#N)C(C)(C)[C@@H]3CC[C@]12C` (some centres not stated), 69.3%; with `COc1ccc2c(c1)OC1=C(C(=O)OC1)C2c1cc(OC)c(OC)c(OC)c1` (configuration not stated), 5.99% (active). Then `O=C(CCCCCCN1CC(=O)N2[C@@H](c3ccccc3Cl)c3[nH]c4ccccc4c3C[C@H]2C1=O)NO`, with 55%.

Consider `O=c1[nH]nc(-c2ccc(Cl)cc2)cc1Cc1ccccc1`, for which the growth was 77%.
